Data reported in PubChem BioAssay (NCI).
About 83,000 compounds went through this panel and 20% of them were active in at least one assay; those are over-represented in the sample as a whole.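 Results are percent growth after 48 hours of single-concentration exposure. 100 means growth as in untreated cells, lower positive values show inhibition; negative values down to -100 show cell death.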 Calls of active or inactive are those of the source. The calls were made as follows: active = growth percent below 10; inactive = the rest.

Legend:
Test in all cases: NCI-60 one-dose screen, 48 h (100 = growth as untreated, 0 = no growth, -100 = all killed)
Settings in all cases: 10 µM unless noted
[1] = test system: SR leukemia
[2] = test system: RPMI-8226 leukemia
[3] = test system: OVCAR-8 ovarian
[4] = test system: OVCAR-5 ovarian
[5] = test system: OVCAR-4 ovarian
[6] = test system: SK-OV-3 ovarian
[7] = test system: IGROV1 ovarian
[8] = test system: OVCAR-3 ovarian
[9] = test system: HS 578T breast
[10] = test system: NCI/ADR-RES ovarian
[11] = test system: T-47D breast
[12] = test system: BT-549 breast
[13] = test system: MDA-MB-435 melanoma
[14] = test system: SW-620 colon
[15] = test system: MCF7 breast
[16] = test system: HCT-116 colon
[17] = test system: HCC-2998 colon
[18] = test system: KM12 colon

Measured: growth

O=C(/C=C(/C=C/c1coc2ccccc12)OB(F)F)/C=C/c1coc2ccccc12
inactive: [1] 48.8% | [2] 84.9% | [3] 87.7% | [4] 113% | [5] 107% | [6] 122% | [7] 97.5% | [8] 58.2% | [9] 91.4% | [10] 102% | [11] 88.1% | [12] 99.3% | [13] 48.1% | [14] 86.3% | [15] 82.8% | [16] 75.3% | [17] 98.8% | [18] 91.3%

O=C(Cn1c[n+](CC(=O)c2ccc(-c3ccccc3)cc2)c2ccccc21)Nc1cccc2cccnc12
active: [1] -17.1% | [2] -30.2% | [7] -38.2% | [8] -1.51% | [12] -9.9% | [13] 7.5% | [17] 6.56% | [18] -31.5%
inactive: [3] 20% | [4] 62.8% | [5] 10.3% | [6] 50.5% | [9] 33.5% | [10] 96.7% | [11] 10.8% | [14] 36.1% | [15] 12.6% | [16] 11.9%

Cc1ccc(C(=O)/C(=C\c2ccc([N+](=O)[O-])cc2)S(=O)Cc2ccc(Cl)cc2)cc1 (stereo not given)
inactive: [3] 25.6% | [4] 45.8% | [5] 58.9% | [6] 106% | [8] 22.4% | [9] 36.9% | [10] 30.5% | [12] 62% | [13] 50.1% | [15] 15.2% | [17] 58.8% | [18] 46.6%
active: [1] 6.07% | [2] -28.1% | [7] 1.23% | [11] -19.1% | [14] 7.46% | [16] -50.1%

OCc1cnc2ccccc2c1NC1CCCCCC1
inactive: [1] 91.4% | [2] 75% | [3] 84.7% | [4] 100% | [5] 86.3% | [6] 97.7% | [7] 95.5% | [8] 89.5% | [9] 90.5% | [10] 57.5% | [11] 65% | [12] 105% | [13] 91.4% | [14] 98% | [15] 73.5% | [16] 77.9% | [17] 111% | [18] 96.4%

C=C1C(=O)O[C@H]2[C@H]1CC/C(CNC(=O)CCc1ccc(OC)cc1)=C\CC[C@@]1(C)O[C@@H]21
inactive: [1] 14.3% | [2] 51.4% | [3] 39.2% | [4] 82% | [5] 80% | [6] 103% | [7] 61.7% | [8] 30.6% | [9] 86.4% | [10] 95.4% | [11] 40.8% | [12] 43.1% | [13] 14.3% | [14] 19% | [15] 33.5% | [16] 19.8% | [17] 97.5% | [18] 97.4%

CCOC(=O)Oc1c(OC)cc(C(=O)c2ccc(OC)c(O)c2OC)cc1OC
inactive: [1] 28% | [2] 21% | [3] 28.5% | [4] 76.6% | [5] 75.3% | [6] 31.6% | [7] 41.8% | [9] 14.7% | [11] 43.8% | [12] 40.1% | [14] 20.5% | [15] 19.5% | [17] 39.7% | [18] 25.7%
active: [8] -1.93% | [10] -9.66% | [13] -47.4% | [16] 9.57%

C=C1C(=O)O[C@H]2[C@H]1CC/C(C(=O)NCCCCCNC(=O)/C1=C/CC[C@@]3(C)O[C@H]3[C@H]3OC(=O)C(=C)[C@@H]3CC1)=C\CC[C@@]1(C)O[C@@H]21
inactive: [1] 83.6% | [2] 95.5% | [3] 103% | [4] 93.9% | [5] 116% | [6] 120% | [7] 101% | [8] 103% | [9] 104% | [10] 103% | [11] 94.2% | [12] 98.2% | [13] 105% | [14] 101% | [15] 88.2% | [16] 87% | [17] 105% | [18] 103%

CC(=O)Nc1ccc(-n2cnc3cc(-c4ccc(OCCN5CCCCC5)cc4)ccc32)cc1
inactive: [2] 54% | [3] 87.1% | [4] 104% | [5] 82.6% | [6] 139% | [7] 97.4% | [8] 98.4% | [9] 95.3% | [10] 97.2% | [11] 107% | [12] 99.4% | [13] 102% | [15] 70.6% | [17] 119% | [18] 29%
active: [1] -9.89% | [14] -29% | [16] -51.2%

COC(=O)N[C@H]1CCc2c(Cl)c(OC)c(OC)c(OC)c2-c2ccc(SC)c(=O)cc21
inactive: [3] 15.4% | [4] 38.5% | [5] 39.5% | [6] 40.3% | [11] 40.4% | [14] 16.1% | [15] 10.8% | [17] 21.5%
active: [1] 2.15% | [2] -5.28% | [7] 9.16% | [8] -46.2% | [9] 9.58% | [10] 7.43% | [12] -4.69% | [13] -49.9% | [16] 0.452% | [18] 1.72%

O=C(c1nc2ccccc2[nH]1)C1C(c2ccc(Br)cc2)C2CC3CCCC[C@H]3N2[C@@]12C(=O)Nc1cc(Cl)ccc12 (stereo not given in full)
inactive: [1] 31.3% | [2] 17% | [3] 58.5% | [4] 46.8% | [5] 34.7% | [6] 67.6% | [7] 28.8% | [8] 34.3% | [9] 66.8% | [10] 46.7% | [11] 29.1% | [12] 71.6% | [13] 23.7% | [14] 31.2% | [15] 16% | [16] 21.1% | [17] 39.7% | [18] 37.9%

O=C1c2cccc3c(-c4ccc5c(c4)ncn5C4CCCCC4)ccc(c23)C(=O)N1c1nc2ccccc2s1
inactive: [1] 81% | [2] 75.6% | [3] 98% | [4] 102% | [5] 79.1% | [6] 95% | [7] 92.3% | [8] 89.8% | [9] 92.9% | [10] 91.3% | [11] 72.6% | [12] 95.8% | [13] 100% | [14] 108% | [15] 69% | [16] 84.4% | [17] 93% | [18] 83.8%

COc1cc2nc(-c3ccc(C(F)(F)F)cc3)cc(OCCCN3CCCC3)c2cc1OC
active: [13] -21.1%
inactive: [1] 19.4% | [2] 21.6% | [3] 48.7% | [4] 56.9% | [5] 57.1% | [6] 88.6% | [7] 36.2% | [8] 64.8% | [9] 64.4% | [10] 46.4% | [11] 38.4% | [12] 28.8% | [14] 28.6% | [15] 44.7% | [16] 23.6% | [17] 70% | [18] 36.4%

O=C1c2c(c3c4cccc(F)c4[nH]c3c3ccc4ccccc4c23)C(=O)N1O
inactive: [3] 42.2% | [4] 103% | [5] 56.6% | [6] 75.5% | [7] 35.2% | [8] 36% | [9] 62.1% | [10] 64.2% | [11] 19.6% | [12] 52.7% | [13] 60.7% | [14] 31.2% | [15] 19.4% | [16] 16.9% | [17] 76.3% | [18] 25.4%
active: [1] 7.28% | [2] 0.257%

CCOC(=O)Nc1ccc(-c2ccc3c(c2)NC(=O)/C3=C\c2ccc[nH]2)cc1
inactive: [1] 19.3% | [2] 100% | [3] 105% | [4] 72.8% | [5] 45% | [6] 91% | [7] 94.1% | [8] 106% | [9] 106% | [10] 102% | [12] 56.4% | [13] 102% | [14] 113% | [15] 10% | [16] 107% | [17] 85.8% | [18] 63.6%
active: [11] 6.7%

O=C(/C(=C\c1ccc([N+](=O)[O-])cc1)S(=O)Cc1ccc(Cl)cc1)c1ccc(Cl)cc1 (stereo not given)
inactive: [1] 15% | [3] 73.6% | [4] 73.6% | [5] 81.1% | [6] 105% | [7] 62.7% | [8] 73.7% | [9] 85.1% | [10] 71.7% | [11] 51.6% | [12] 94.6% | [13] 82.6% | [14] 28% | [15] 49% | [17] 80.4% | [18] 73.8%
active: [2] 1.3% | [16] 4.9%
